The results in this text go back to PubChem BioAssay AID2639 (National Center for Advancing Translational Sciences (NCATS), 2010).

Calls of active or inactive are those of the source. Calls follow the shape of the full dose curve.

The assay is described as follows: Platelet Aggregation Secondary Assay for Inhibitors of Platelet Integrin alphallb-beta3. Conditions: platelet-rich plasma, ADP-induced aggregation, absorbance 563 nm. The source says: NIH Molecular Libraries Probe Production Network [MLPCN] NIH Chemical Genomics Center [NCGC] MLPCN Grant: 1 R03 MH083257-01 Assay Provider: Barry Coller, Rockefeller University NCGC Assay Overview: The alphaIIbbeta3 receptor plays a vital role in hemostasis and thrombosis, where receptor deficiency causes the hemorrhagic disorder, Glanzmann thrombasthenia, and uncontrolled receptor activation causes thrombosis and blood vessel occlusion. Small molecule inhibitors of alphaIIbbeta3, tirofiban and eptifibatide, have undesirable side effects thought to arise from conformational changes in alphaIIbbeta3. These changes transiently activate the receptor to cause spontaneous platelet aggregation and thrombus formation. […] This secondary assay measures platelet aggregation (Blue et al., 2008). Platelets are induced to aggregate and aggregation is tracked by the change in absorbance over time. Inhibitors of alphaIIbbeta3 block platelet aggregation and decrease the rate of change in absorbance.
NCGC Assay Protocol Summary: Untreated 96-well polystyrene plates (Nunc, Rochester, NY) were blocked for at least 1 hour with HBMT (138 mM NaCl, 12 mM NaHCO3, 10 mM HEPES, 2.7 mM KCl, 0.4 mM NaH2PO4, 0.1% glucose, 0.35% BSA, pH 7.4). Compounds (33 uL in HBMT) and citrated platelet-rich plasma (67 uL) were added to the wells. After plates equilibrated at 37 C in the plate reader (SpectraMax; Molecular Devices, Sunnyvale, CA) for 10 minutes, aggregation was initiated by adding ADP (5 uM final concentration; Chrono-Log Corp, Havertown, PA). Absorbance (Abs) was measured at 563 nm every 10 seconds with 3 seconds of shaking between determinations for 8 minutes. Reference Blue R, Murcia M, Karan C, Jirouskova M, and Coller BS. Application of high-throughput screening to identify a novel alphaIIb-specific small- molecule inhibitor of alphaIIbbeta3-mediated platelet interaction with fibrinogen. Blood. 2008, 111(3):1248-56
As for `NCCC(=O)Nc1cccc(-c2nn3c(=O)cc(N4CCNCC4)nc3s2)c1`, the Potency was 1.6 µM (active).
Same read-out and setting: in the case of `O=c1cc(N2CCNCC2)nc2sc(-c3cccc(-c4ccncc4)c3)nn12` it was 8 µM (active); in that of `C[C@H](N)C(=O)Nc1cccc(-c2nn3c(=O)cc(N4CCNCC4)nc3s2)c1`, 0.916 µM (active).
Turning to `O=C(Nc1cccc(-c2nn3c(=O)cc(N4CCNCC4)nc3s2)c1)C1CCNCC1`, the Potency was 8.6 µM (active).
As to `CCc1nn2c(=O)cc(NC3CNC3)nc2s1`, the molecule was classed as inactive.
On to `O=c1cc(N2CCNCC2)nc2sc(Cc3ccccc3)nn12`, for which the Potency was 13.9 µM (active).
Regarding `CC(C)(C)c1nn2c(=O)cc(N3CCNCC3)nc2s1`, the call was inactive.
In the case of `O=C(O)c1cc(-c2cccc(-c3nn4c(=O)cc(N5CCNCC5)nc4s3)c2)cs1`, the outcome was inactive.
Consider `O=c1cc(N2CCNCC2)nc2sc(-c3cccc(-c4ccnc(F)c4)c3)nn12`, for which the Potency was 8.4 µM (active).
`CCc1nn2c(=O)cc(-c3ccncc3)nc2s1`: the result was inactive.
For the molecule `Nc1ccc(-c2cccc(-c3nn4c(=O)cc(N5CCNCC5)nc4s3)c2)cc1`, the Potency is 1.9 µM (active).
With `O=C(O)c1ccc(-c2cccc(-c3nn4c(=O)cc(N5CCNCC5)nc4s3)c2)cc1`, the Potency was 11.4 µM (active).
Consider `NCC(=O)Nc1cccc(-c2nn3c(=O)cc(N4CCNCC4)nc3s2)c1`, for which the Potency is 0.163 µM (active).
Take `O=C(O)c1cccc(-c2cccc(-c3nn4c(=O)cc(N5CCNCC5)nc4s3)c2)c1`: the result was inactive.
For `NC(=O)c1ccc(-c2cccc(-c3nn4c(=O)cc(N5CCNCC5)nc4s3)c2)cc1`, the Potency was 1.6 µM (active).
For the molecule `CNCC(=O)Nc1cccc(-c2nn3c(=O)cc(N4CCNCC4)nc3s2)c1`, the molecule was classed as inactive.
Turning to `Nc1ncc(-c2cccc(-c3nn4c(=O)cc(N5CCNCC5)nc4s3)c2)cn1`, the Potency was 10.1 µM (active).
`COCc1nn2c(=O)cc(N3CCNCC3)nc2s1`: the result was inactive.
With `O=C(O)c1ccc(-c2nn3c(=O)cc(N4CCNCC4)nc3s2)cc1`, the Potency is 5.4 µM (active).
For `CCc1nn2c(=O)cc(N3C(C)CNCC3C)nc2s1` (stereo unspecified), the result was inactive.
On the same count and under the same terms, under `Cc1noc(C)c1-c1cccc(-c2nn3c(=O)cc(N4CCNCC4)nc3s2)c1` stands “inactive”.
On to `O=C(O)CNc1cccc(-c2nn3c(=O)cc(N4CCNCC4)nc3s2)c1`, for which the Potency is 12.7 µM (active).
Same read-out and setting: in the case of `O=c1cc(N2CCNCC2)nc2sc(-c3ccncc3)nn12` it was 3.1 µM (active); in that of `O=C(Nc1cccc(-c2nn3c(=O)cc(N4CCNCC4)nc3s2)c1)c1ccncc1`, 1.5 µM (active).
On the same count and under the same terms, under `C[C@@H](N)C(=O)Nc1cccc(-c2nn3c(=O)cc(N4CCNCC4)nc3s2)c1` stands 5.9 µM (active).
`O=C(Nc1cccc(-c2nn3c(=O)cc(N4CCNCC4)nc3s2)c1)c1ccon1`: the molecule was called inactive.
